# Experimental data taken from PubChem BioAssay (EPA / NIEHS).
# “And” between values parts separate entries of the source, which are not always exact repeats. Identical values can stand only once. Some structures have more than one record in an assay (separate samples or runs), and their calls can disagree. The source made the active and inactive calls. The calls were made as follows: active = hit-call score of the fitted dose curve at least 0.9, where 1 is the maximum; inactive = score below 0.9.
# Columns and labels:
# [1] = BSK_MyoF_SRB: Viability Assessment in the BioMAP Diversity Plus: MyoF Assay (AID 2284267); details: primary human lung fibroblasts;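 also: total protein by SRB absorbance in parallel cultures as cytotoxicity measure; cells assessed 24 h after compound addition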
# In short: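 In this viability endpoint, fibroblasts from human lung are treated for 24 h, TCA-fixed, SRB-stained (0.1%) and read at 560 nm. Gain of signal relative to DMSO defines activity.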
# [2] = read-out: Matrix Metallopeptidase 1 (MMP1), MMP1 (gene 4312); experiment: BSK_MyoF_MMP1: BioMAP Diversity Plus: MyoF Assay for Matrix Metallopeptidase 1 (MMP1) Biomarker Activity (AID 2284268); details: primary human lung fibroblasts
# In short: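 Lung fibroblast cultures were dosed with test chemicals and, after 24 h, MMP1 levels were measured by ELISA; responses were referenced to DMSO and analysed for increases.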
# [3] = read-out: TIMP metallopeptidase inhibitor 1 (TIMP1), TIMP1 (gene 7076); experiment: BSK_MyoF_TIMP1: BioMAP Diversity Plus: MyoF Assay for TIMP metallopeptidase inhibitor 1 (TIMP1) Biomarker Activity (AID 2284269); details: primary human lung fibroblasts
# In short: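 Primary human lung fibroblasts, MyoF multiplex system; chemical exposure 24 h; TIMP-1 by ELISA; positive fitting direction vs DMSO control.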
# [4] = read-out: Intercellular Adhesion Molecule 1 (ICAM1), ICAM1 (gene 3383); experiment: BSK_BE3C_ICAM1: BioMAP Diversity Plus: BE3C Assay for Intercellular Adhesion Molecule 1 (ICAM1) Biomarker Activity (AID 2284278); details: primary human bronchial epithelial cells;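 as to outcome: cell-surface ICAM-1 protein level quantified by ELISA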
# In short: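 hu bronchial epithelial primary cells, 24 h cpd exposure, ICAM-1 ELISA; gain-of-signal fit vs DMSO baseline.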
# [5] = read-out: Interferon-inducible T-cell alpha chemoattractant (ITAC), CXCL11 (gene 6373); experiment: BSK_BE3C_ITAC: BioMAP Diversity Plus: BE3C Assay for Interferon-inducible T-cell alpha chemoattractant (ITAC) Biomarker Activity (AID 2284279); details: primary human bronchial epithelial cells
# In short: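 Steps: dose human bronchial epithelial cells with chemical; incubate 24 h; measure I-TAC by ELISA; fit endpoint in positive direction against DMSO control. Cytotoxicity was checked in parallel cultures by SRB staining at harvest.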
# [6] = read-out: Interleukin-8 (IL8), CXCL8 (gene 3576); experiment: BSK_BE3C_IL8: BioMAP Diversity Plus: BE3C Assay for Interleukin-8 (IL8) Biomarker Activity (AID 2284280); details: primary human bronchial epithelial cells
# In short: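 Measured at 24 h after treatment, IL-8 from human primary bronchial epithelial cells is determined by ELISA, and the response is modelled as increasing relative to DMSO negative control.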
# [7] = read-out: Epidermal growth factor receptor (EGFR), EGFR (gene 1956); experiment: BSK_BE3C_EGFR: BioMAP Diversity Plus: BE3C Assay for Epidermal growth factor receptor (EGFR) Biomarker Activity (AID 2284281); details: primary human bronchial epithelial cells
# In short: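 Measured 24 h after dosing in primary human bronchial epithelial cultures, EGFR was read by ELISA; gain of signal over DMSO control defined activity.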
# KRT18 (gene 3875) = experiment: BSK_BE3C_Keratin818: BioMAP Diversity Plus: BE3C Assay for Keratin 818 Biomarker Activity (AID 2284282); details: primary human bronchial epithelial cells
# In short: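 In this multiplexed primary-cell system, bronchial epithelial cells were dosed and harvested at 24 h. Keratin 8/18 was determined by ELISA and analysed for increases over DMSO controls.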
# [8] = read-out: Matrix Metallopeptidase 9 (MMP9), MMP9 (gene 4318); experiment: BSK_BE3C_MMP9: BioMAP Diversity Plus: BE3C Assay for Matrix Metallopeptidase 9 (MMP9) Biomarker Activity (AID 2284283); details: primary human bronchial epithelial cells
# In short: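 BE3C, human bronchial epithelial primary cells; 24 h post-dose; MMP-9 by ELISA; positive fit vs DMSO; SRB (0.1%, TCA-fixed, 560 nm) parallel cytotox.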
# [9] = read-out: Plasminogen activator inhibitor-1 (PAI1), SERPINE1 (gene 5054); experiment: BSK_CASM3C_PAI1: BioMAP Diversity Plus: CASM3C Assay for Plasminogen activator inhibitor-1 (PAI1) Biomarker Activity (AID 2284284); details: primary human coronary artery smooth muscle cells;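 also: PAI-1 protein level measured by ELISA 24 h after dosing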
# [10] = read-out: Monocyte Chemoattractant Protein-1 (MCP1), CCL2 (gene 6347); experiment: BSK_hDFCGF_MCP1: BioMAP Diversity Plus: hDFCGF Assay for Monocyte Chemoattractant Protein-1 (MCP1) Biomarker Activity (AID 2284285); details: primary human foreskin fibroblasts
# In short: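 MCP-1 ELISA readout was taken 24 hours after dosing primary human dermal fibroblasts in the hDFCGF system, with DMSO as baseline. Parallel sulforhodamine B staining of total protein tracked overt cytotoxicity.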
# [11] = read-out: Intercellular Adhesion Molecule 1 (ICAM1), ICAM1 (gene 3383); experiment: BSK_hDFCGF_ICAM1: BioMAP Diversity Plus: hDFCGF Assay for Intercellular Adhesion Molecule 1 (ICAM1) Biomarker Activity (AID 2284287); details: primary human foreskin fibroblasts
# In short: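 ICAM-1 ELISA readout 24 h after dosing, DMSO as baseline, in human dermal foreskin fibroblast cultures. Cytotoxicity checked in parallel wells by SRB staining (0.1% SRB, 10% TCA fixation, 560 nm).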
# [12] = read-out: TIMP metallopeptidase inhibitor 2 (TIMP2), TIMP2 (gene 7077); experiment: BSK_hDFCGF_TIMP2: BioMAP Diversity Plus: hDFCGF Assay for TIMP metallopeptidase inhibitor 2 (TIMP2) Biomarker Activity (AID 2284289); details: primary human foreskin fibroblasts
# In short: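 Primary human foreskin fibroblasts in the hDFCGF system, dosed for 24 h; TIMP-2 level measured by ELISA, fitted in the positive direction against DMSO; cytotoxicity checked in parallel by sulforhodamine B total protein staining.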
# [13] = read-out: Thrombomodulin, THBD (gene 7056); experiment: BSK_LPS_Thrombomodulin: BioMAP Diversity Plus: LPS Assay for Thrombomodulin Biomarker Activity (AID 2284296); details: primary human HUVEC with PBMC
# In short: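 Thrombomodulin on the surface of LPS-activated endothelial/PBMC co-cultures was quantified by ELISA at 24 hours post-dosing, with DMSO as baseline. Parallel SRB total-protein staining flagged overt cytotoxicity.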
smiles,measurement,setting,value
O=c1c2ccccc2oc2ccccc12,outcome,[1],inactive
same,outcome,[2],inactive
same,outcome,[3],inactive
N#[N+]c1ccc2c(S(=O)(=O)[O-])cccc2c1O,outcome,[1],inactive
same,outcome,[2],inactive
same,outcome,[3],inactive
CN1C(=O)N(C)C(O)C1O (stereo not given),outcome,[4],inactive
same,outcome,[5],inactive
same,outcome,[6],inactive
same,outcome,[7],inactive
same,outcome,KRT18 (gene 3875),inactive
same,outcome,[8],inactive
same,outcome,[9],inactive
same,outcome,[10],inactive
same,outcome,[11],inactive
same,outcome,[12],inactive
same,outcome,[13],inactive
C=C[Si](OC(C)=O)(OC(C)=O)OC(C)=O,outcome,[4],inactive
same,outcome,[5],inactive
same,outcome,[6],inactive
same,outcome,[7],inactive
same,outcome,KRT18 (gene 3875),inactive
same,outcome,[8],inactive
same,outcome,[9],inactive
same,outcome,[10],inactive
same,outcome,[11],inactive
same,outcome,[12],inactive
same,outcome,[13],inactive
C=CC=CC=CCCCCC,outcome,[1],inactive
same,outcome,[2],inactive
same,outcome,[3],inactive
CCCCNc1ccc(NCCCC)c2c1C(=O)c1ccccc1C2=O,outcome,[1],inactive
same,outcome,[2],inactive
same,outcome,[3],inactive
CO[Si](OC)(OC)c1ccccc1,outcome,[4],inactive
same,outcome,[5],inactive
same,outcome,[6],inactive
same,outcome,[7],inactive
same,outcome,KRT18 (gene 3875),inactive
same,outcome,[8],inactive
same,outcome,[9],inactive
same,outcome,[10],inactive
same,outcome,[11],inactive
same,outcome,[12],inactive
same,outcome,[13],inactive
CCCCC(CC)COC(=O)c1ccccc1O (stereo not given),outcome,[1],inactive
same,AC50,[2],10 µM (active)
same,outcome,[3],inactive
C/C=C\C/C=C/CCCCCCCCOC(C)=O,outcome,[1],inactive
same,outcome,[2],inactive
same,outcome,[3],inactive
CCCCCCCCCCCCCCCC[N+](C)(C)CC,AC50,[1],1.39 µM (active)
same,AC50,[2],9.34 µM (active)
same,AC50,[3],2.73 µM (active)
CCO[Si](CCCN=C=O)(OCC)OCC,outcome,[1],inactive
same,outcome,[2],inactive
same,outcome,[3],inactive
c1ccc(-c2ccccn2)nc1,outcome,[1],inactive
same,outcome,[2],inactive
same,outcome,[3],inactive
O=C(Cl)c1cc(C(=O)Cl)cc(C(=O)Cl)c1,AC50,[1],34.7 µM (active)
same,AC50,[2],31.9 µM (active)
same,AC50,[3],31.2 µM (active)
CC1OC1C1CCC2(C)OC2C1 (stereo not given),outcome,[1],inactive
same,outcome,[2],inactive
same,outcome,[3],inactive
CCOC(=O)c1ccccc1C(=C1C=C(Br)C(=O)C(Br)=C1)c1cc(Br)c(O)c(Br)c1,AC50,[4],5.49 µM (active) and 5.66 µM (active)
same,AC50,[5],3.9 µM (active) and 3.63 µM (active)
same,AC50,[6],7.85 µM (active) and 7.6 µM (active)
same,outcome,[7],inactive
same,AC50,KRT18 (gene 3875),3.98 µM (active) and 4.84 µM (active)
same,AC50,[8],4.52 µM (active) and 2.5 µM (active)
same,outcome,[9],inactive
same,AC50,[10],3.51 µM (active) and 3.62 µM (active)
same,AC50,[11],4.29 µM (active) and 4.91 µM (active)
same,AC50,[12],3.49 µM (active) and 3.46 µM (active)
same,AC50,[13],10.3 µM (active)
same,outcome,[13],inactive
CCCCC/C=C\C/C=C\CCCCCCCC(=O)OC,outcome,[1],inactive
same,AC50,[2],31.2 µM (active)
same,outcome,[3],inactive
S=C(NC1CCCCC1)NC1CCCCC1,outcome,[1],inactive
same,outcome,[2],inactive
same,outcome,[3],inactive
C#CC1(O)CC[C@H]2[C@@H]3CCC4=CCCC[C@@H]4[C@H]3CC[C@@]21C (stereo not given in full),AC50,[1],30.1 µM (active)
same,outcome,[2],inactive
same,AC50,[3],33.1 µM (active)
COCc1c(C(C)C)nc(C(C)C)c(/C=C/[C@@H](O)C[C@@H](O)CC(=O)O)c1-c1ccc(F)cc1,AC50,[2],0.0515 µM (active)
same,outcome,[3],inactive
CCCCCCCCc1ccc(Nc2ccc(CCCCCCCC)cc2)cc1,outcome,[1],inactive
same,outcome,[2],inactive
same,outcome,[3],inactive
C=CCOc1c(Br)cc(Br)cc1Br,AC50,[1],27.7 µM (active)
same,outcome,[2],inactive
same,AC50,[3],31.2 µM (active)
